Values joined by “and” are separate entries in the source; they are usually repeats but may differ in a detail not shown here. Equal values may be shown once. More than one record can exist for a structure, and the calls need not agree. Active and inactive are the calls of the source. Rule for the calls: active = hit-call score of the fitted dose curve at least 0.9, where 1 is the maximum; inactive = score below 0.9.

Consider 26 compounds from PubChem BioAssay (EPA / NIEHS).

Chain of Signal transducer and activator of transcription 3 (Homo sapiens) (P40763 whole entry, looked up): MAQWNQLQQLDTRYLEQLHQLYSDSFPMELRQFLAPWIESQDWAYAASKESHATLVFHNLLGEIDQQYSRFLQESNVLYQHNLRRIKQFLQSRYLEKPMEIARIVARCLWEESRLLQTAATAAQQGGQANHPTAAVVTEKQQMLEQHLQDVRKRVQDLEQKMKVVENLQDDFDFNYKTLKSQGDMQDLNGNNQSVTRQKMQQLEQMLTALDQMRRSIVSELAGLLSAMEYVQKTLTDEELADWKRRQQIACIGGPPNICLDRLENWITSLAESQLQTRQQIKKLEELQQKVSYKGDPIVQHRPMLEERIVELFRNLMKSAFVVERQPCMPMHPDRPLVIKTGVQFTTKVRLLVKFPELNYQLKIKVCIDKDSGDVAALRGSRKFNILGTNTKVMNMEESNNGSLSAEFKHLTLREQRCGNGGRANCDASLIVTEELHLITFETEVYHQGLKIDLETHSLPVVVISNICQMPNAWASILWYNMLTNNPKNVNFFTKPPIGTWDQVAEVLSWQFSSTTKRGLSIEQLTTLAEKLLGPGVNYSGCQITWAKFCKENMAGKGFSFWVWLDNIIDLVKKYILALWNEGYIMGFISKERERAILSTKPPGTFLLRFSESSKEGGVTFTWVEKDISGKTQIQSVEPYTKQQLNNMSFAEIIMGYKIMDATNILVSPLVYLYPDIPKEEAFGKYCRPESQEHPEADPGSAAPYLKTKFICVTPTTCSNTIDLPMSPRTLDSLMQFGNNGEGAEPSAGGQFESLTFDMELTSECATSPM

Read-out in the first test: Signal transducer and activator of transcription 3 (Homo sapiens) (UniProt P40763)
In words: LTEA_HepaRG_STAT3: Life Technologies and Expression Analysis (LTEA) Assay for Signal transducer and activator of transcription (STAT3) using HepaRG (AID 2283529). The conditions noted are these: mRNA level, 48 h; actives raise or lower the signal. In a few lines:
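HepaRG, 48 h exposure, 8-pt half-log series (top 100 uM), 0.5% DMSO vehicle, duplicates. Readout: STAT3 transcript by Fluidigm qRT-PCR, housekeeping-normalized; bidirectional fit vs DMSO baseline.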
In the case of `CCOC(=O)C(C)Oc1ccc(Oc2cnc3cc(Cl)ccc3n2)cc1` (centres undefined), the compound was classed as inactive.

As for `CC(C)(c1ccc(O)cc1)c1ccc(O)cc1`, the result was inactive.

As to `COc1c(Cl)ccc(Cl)c1C(=O)O`, the compound was called inactive.

As for `O=C(c1ccccc1)C1CCCCC1`, the compound was classed as inactive.

Turning to `CC(=O)[C@H]1CC[C@H]2[C@@H]3CCC4=CC(=O)CC[C@]4(C)[C@H]3CC[C@]12C`, the AC50 was 63.1 µM (active).

As for `C#CCOC(=O)[C@@H](C)Oc1ccc(Oc2ncc(Cl)cc2F)cc1`, the call was inactive.

With `COCCO`, the call was inactive.

On to `CCN(Cc1c(F)cccc1Cl)c1c([N+](=O)[O-])cc(C(F)(F)F)cc1[N+](=O)[O-]`, for which the result was inactive.

In the case of `CCCOC(=O)c1ccc(C(=O)OCCC)nc1`, the result was inactive.

Turning to `CCCCCCC(C)OC(=O)COc1nc(F)c(Cl)c(N)c1Cl` (centres undefined), the compound was classed as inactive.

With `C[C@]12CC[C@@H]3c4ccc(O)cc4C[C@@H](CCCCCCCCCS(=O)CCCC(F)(F)C(F)(F)F)[C@H]3[C@@H]1CC[C@@H]2O` (some centres undefined), the call was inactive.

`O=C(O)c1ccccc1`: the call was inactive.

Regarding `CCCCCOC(=O)COc1cc(N2C(=O)C3=C(CCCC3)C2=O)c(F)cc1Cl`, the compound was classed as inactive.

As for `CCCCOCCOCCOCc1cc2c(cc1CCC)OCO2`, the result was inactive.

Take `CCOC(=O)C(C)Oc1ccc(Oc2nc3ccc(Cl)cc3o2)cc1` (centres undefined): the compound was called inactive.

`CCCCOC(=O)[C@@H](C)Oc1ccc(Oc2ccc(C(F)(F)F)cn2)cc1`: the outcome was inactive.

With `S=C([S-])NCCNC(=S)[S-].[Mn+2]`, the half-maximal activity concentration (AC50) was 1.94 µM (active).

Regarding `C=CCOC(Cn1ccnc1)c1ccc(Cl)cc1Cl` (centres undefined), the compound was called inactive.

`CCN(CC)C(=O)c1cccc(C)c1`: the half-maximal activity concentration (AC50) was 4.39 µM (active).

Turning to `N[C@@H](Cc1cc(I)c(Oc2ccc(O)c(I)c2)c(I)c1)C(=O)O`, the call was inactive.

As for `O=C(Nc1ccc([N+](=O)[O-])cc1Cl)c1cc(Cl)ccc1O`, the half-maximal activity concentration (AC50) is 2.9 µM (active).

For the compound `CCSC(=O)N(CC(C)C)CC(C)C`, the result was inactive.

As to `CCCN(CCC)c1c([N+](=O)[O-])cc(C(F)(F)F)c(N)c1[N+](=O)[O-]`, the call was inactive.

Consider `COC(=O)CSc1cc(N=c2sc(=O)n3n2CCCC3)c(F)cc1Cl`, for which the call was inactive.

In the case of `S=C(S)NCCNC(=S)S.[Mn+2].[S-]C([S-])=NCCN=C([S-])[S-].[Zn+2]`, the AC50 is 809 nM (active) and 549 nM (active) and 297 nM (active).

Read-out in another test: solute carrier (SLCO1B1), SLCO1B1 (gene 10599)
Briefly: LTEA_HepaRG_SLCO1B1: Life Technologies and Expression Analysis (LTEA) Assay for solute carrier (SLCO1B1) using HepaRG (AID 2283530). The following applies: mRNA level, 48 h; actives raise or lower the signal. The gist of the method: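 SLCO1B1 transcript read by qRT-PCR (Fluidigm arrays), normalized to three housekeeping genes, after 48 h chemical exposure of HepaRG cells; bidirectional concentration-response fitting versus 0.5% DMSO baseline. Eight-point half-log series, maximum 100 uM.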
In the case of `CCOC(=O)C(C)Oc1ccc(Oc2cnc3cc(Cl)ccc3n2)cc1` (centres undefined), the compound was classed as inactive.

In the case of `CC(C)(c1ccc(O)cc1)c1ccc(O)cc1`, the AC50 was 9.92 µM (active) and the call was inactive.

For the compound `COc1c(Cl)ccc(Cl)c1C(=O)O`, the compound was classed as inactive.

`O=C(c1ccccc1)C1CCCCC1`: the outcome was inactive.

As for `CC(=O)[C@H]1CC[C@H]2[C@@H]3CCC4=CC(=O)CC[C@]4(C)[C@H]3CC[C@]12C`, the concentration at half-maximal activity (AC50) was 75.2 µM (active).

Regarding `COC(=O)c1ccc(I)cc1S(=O)(=O)NC(=O)Nc1nc(C)nc(OC)n1`, the compound was classed as inactive.

Consider `C#CCOC(=O)[C@@H](C)Oc1ccc(Oc2ncc(Cl)cc2F)cc1`, for which the compound was called inactive.

`COCCO`: the result was inactive.

Consider `CCN(Cc1c(F)cccc1Cl)c1c([N+](=O)[O-])cc(C(F)(F)F)cc1[N+](=O)[O-]`, for which the compound was called inactive.

As for `CCCOC(=O)c1ccc(C(=O)OCCC)nc1`, the call was inactive.

For `CCCCCCC(C)OC(=O)COc1nc(F)c(Cl)c(N)c1Cl` (centres undefined), the compound was classed as inactive.

Regarding `C[C@]12CC[C@@H]3c4ccc(O)cc4C[C@@H](CCCCCCCCCS(=O)CCCC(F)(F)C(F)(F)F)[C@H]3[C@@H]1CC[C@@H]2O` (some centres undefined), the AC50 was 25 µM (active).

Take `O=C(O)c1ccccc1`: the compound was called inactive.

Take `CCCCCOC(=O)COc1cc(N2C(=O)C3=C(CCCC3)C2=O)c(F)cc1Cl`: the compound was classed as inactive.

With `CCCCOCCOCCOCc1cc2c(cc1CCC)OCO2`, the AC50 is 8.47 µM (active).

For `CCOC(=O)C(C)Oc1ccc(Oc2nc3ccc(Cl)cc3o2)cc1` (centres undefined), the call was inactive.

`CCCCOC(=O)[C@@H](C)Oc1ccc(Oc2ccc(C(F)(F)F)cn2)cc1`: the compound was classed as inactive.

For the compound `S=C([S-])NCCNC(=S)[S-].[Mn+2]`, the half-maximal activity concentration (AC50) is 3.85 µM (active).

For the compound `C=CCOC(Cn1ccnc1)c1ccc(Cl)cc1Cl` (centres undefined), the concentration at half-maximal activity (AC50) was 35 µM (active).

Regarding `CCN(CC)C(=O)c1cccc(C)c1`, the compound was called inactive.

Turning to `N[C@@H](Cc1cc(I)c(Oc2ccc(O)c(I)c2)c(I)c1)C(=O)O`, the AC50 was 27.5 µM (active).

Turning to `O=C(Nc1ccc([N+](=O)[O-])cc1Cl)c1cc(Cl)ccc1O`, the half-maximal activity concentration (AC50) was 3.28 µM (active).

With `CCSC(=O)N(CC(C)C)CC(C)C`, the compound was called inactive.

Regarding `CCCN(CCC)c1c([N+](=O)[O-])cc(C(F)(F)F)c(N)c1[N+](=O)[O-]`, the compound was classed as inactive.

`COC(=O)CSc1cc(N=c2sc(=O)n3n2CCCC3)c(F)cc1Cl`: the compound was classed as inactive.

On to `S=C(S)NCCNC(=S)S.[Mn+2].[S-]C([S-])=NCCN=C([S-])[S-].[Zn+2]`, for which the AC50 was 1.25 µM (active) and 1.22 µM (active) and 1.54 µM (active).

Read-out in another test: sulfotransferase 2A1 (SULT2A1), SULT2A1 (gene 6822)
In words: LTEA_HepaRG_SULT2A1: Life Technologies and Expression Analysis (LTEA) Assay for sulfotransferase 2A1 (SULT2A1) using HepaRG (AID 2283531). The following applies: mRNA level, 48 h; actives raise or lower the signal. In a few lines: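 HepaRG, 48 h chemical exposure, 8-pt half-log curve from 100 uM in 0.5% DMSO, duplicates. Readout: TaqMan qRT-PCR of SULT2A1 mRNA, housekeeping-normalized. Bidirectional fit vs DMSO baseline.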
Take `CCOC(=O)C(C)Oc1ccc(Oc2cnc3cc(Cl)ccc3n2)cc1` (centres undefined): the AC50 is 2.34 µM (active).

With `CC(C)(c1ccc(O)cc1)c1ccc(O)cc1`, the half-maximal activity concentration (AC50) is 291 µM (active) and the call was inactive.

Turning to `COc1c(Cl)ccc(Cl)c1C(=O)O`, the call was inactive.

On to `O=C(c1ccccc1)C1CCCCC1`, for which the outcome was inactive.

Regarding `CC(=O)[C@H]1CC[C@H]2[C@@H]3CCC4=CC(=O)CC[C@]4(C)[C@H]3CC[C@]12C`, the AC50 was 38.5 µM (active).

Consider `COC(=O)c1ccc(I)cc1S(=O)(=O)NC(=O)Nc1nc(C)nc(OC)n1`, for which the outcome was inactive.

For `C#CCOC(=O)[C@@H](C)Oc1ccc(Oc2ncc(Cl)cc2F)cc1`, the outcome was inactive.

Regarding `COCCO`, the outcome was inactive.

With `CCN(Cc1c(F)cccc1Cl)c1c([N+](=O)[O-])cc(C(F)(F)F)cc1[N+](=O)[O-]`, the call was inactive.

`CCCOC(=O)c1ccc(C(=O)OCCC)nc1`: the result was inactive.

On to `CCCCCCC(C)OC(=O)COc1nc(F)c(Cl)c(N)c1Cl` (centres undefined), for which the result was inactive.

In the case of `C[C@]12CC[C@@H]3c4ccc(O)cc4C[C@@H](CCCCCCCCCS(=O)CCCC(F)(F)C(F)(F)F)[C@H]3[C@@H]1CC[C@@H]2O` (some centres undefined), the half-maximal activity concentration (AC50) was 24.9 µM (active).

On to `O=C(O)c1ccccc1`, for which the compound was classed as inactive.

In the case of `CCCCCOC(=O)COc1cc(N2C(=O)C3=C(CCCC3)C2=O)c(F)cc1Cl`, the result was inactive.

For the compound `CCCCOCCOCCOCc1cc2c(cc1CCC)OCO2`, the half-maximal activity concentration (AC50) is 6.8 µM (active).

With `CCOC(=O)C(C)Oc1ccc(Oc2nc3ccc(Cl)cc3o2)cc1` (centres undefined), the result was inactive.

Take `CCCCOC(=O)[C@@H](C)Oc1ccc(Oc2ccc(C(F)(F)F)cn2)cc1`: the result was inactive.

On to `S=C([S-])NCCNC(=S)[S-].[Mn+2]`, for which the AC50 was 3.76 µM (active).

With `C=CCOC(Cn1ccnc1)c1ccc(Cl)cc1Cl` (centres undefined), the AC50 was 36.4 µM (active).

`CCN(CC)C(=O)c1cccc(C)c1`: the call was inactive.

In the case of `N[C@@H](Cc1cc(I)c(Oc2ccc(O)c(I)c2)c(I)c1)C(=O)O`, the concentration at half-maximal activity (AC50) was 27.1 µM (active).

In the case of `O=C(Nc1ccc([N+](=O)[O-])cc1Cl)c1cc(Cl)ccc1O`, the concentration at half-maximal activity (AC50) was 5.12 µM (active).

Take `CCSC(=O)N(CC(C)C)CC(C)C`: the outcome was inactive.

For the compound `CCCN(CCC)c1c([N+](=O)[O-])cc(C(F)(F)F)c(N)c1[N+](=O)[O-]`, the result was inactive.

As to `COC(=O)CSc1cc(N=c2sc(=O)n3n2CCCC3)c(F)cc1Cl`, the compound was called inactive.

In the case of `S=C(S)NCCNC(=S)S.[Mn+2].[S-]C([S-])=NCCN=C([S-])[S-].[Zn+2]`, the concentration at half-maximal activity (AC50) was 1.2 µM (active) and 1.29 µM (active) and 1.56 µM (active).
